PAFAH2 FP inh: PAFAH2 (human) inhibition | recombinant PAFAH2, FP-rhodamine activity probe, fluorescence polarization | inhibition, % at 3.39 µM | Q99487 | 0.99% of 340,000 active;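 active means inhibition above the mean over all tested compounds plus 3 SD, cut at about 30% in these data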;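 further: inhibitors block probe labeling of enzyme so polarization drops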
Pemphigus Ab inh: human desmoglein-3 autoantibody binding inhibition | P32926 | DSG3-coupled beads, scFv-anti-DSG3-GFP binding, flow cytometry; active compounds read low | binding (percent of control), % at 10 µM | 0.48% of 310,000 active | AID 588358;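 active means binding more than 3 SD below its plate's average and above zero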;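 further: hits lower antibody fragment binding to DSG3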
PfM18AAP inh: PfM18AAP enzyme inhibition; recombinant PfM18AAP, H-Glu-NHMec fluorogenic cleavage; inhibition, % at 7.35 µM; 1.2% of 290,000 active; AID 1822;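 active means inhibition above the campaign mean inhibition over all tested compounds plus 3 SD, cut at about 28% in these data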
pPAFAH inh: inhibitors of human plasma PAF acetylhydrolase (pPAFAH); Q13093; recombinant pPAFAH, FP-rhodamine probe fluorescence polarization; inhibition, % at 3.39 µM; 1.5% of 330,000 active;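 active means inhibition above the mean inhibition across the screen plus 3 SD, cut at about 25% in these data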;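 further: inhibitors block binding of the rhodamine activity-based probe so polarization drops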
PAFAH1B3 inh: blocks human PAF acetylhydrolase 1B catalytic subunit 3 | AID 492972 | recombinant PAFAH1B3, FP-rhodamine probe, fluorescence polarization | Q15102 | inhibition, % at 3.39 µM | 0.28% of 340,000 active;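 active means inhibition above the screen-wide average of all tested compounds plus 3 SD, cut at about 25% in these data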
Target sequence (Q15102 whole entry, looked up): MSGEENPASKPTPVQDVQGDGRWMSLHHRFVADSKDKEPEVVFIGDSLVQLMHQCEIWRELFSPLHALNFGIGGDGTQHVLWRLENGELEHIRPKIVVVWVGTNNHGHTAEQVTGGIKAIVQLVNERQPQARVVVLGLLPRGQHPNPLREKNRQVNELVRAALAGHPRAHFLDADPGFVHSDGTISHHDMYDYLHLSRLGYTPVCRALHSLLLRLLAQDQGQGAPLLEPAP
PAFAH1B2 inh: PAFAH1B2 (human) inhibition. P68402. recombinant PAFAH1B2, FP-rhodamine activity probe, fluorescence polarization. inhibition, % at 3.39 µM. 1.2% of 340,000 active. AID 492953;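 active means inhibition above the mean of all tested compounds plus 3 SD, cut at about 24% in these data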
Target sequence (P68402 whole entry, looked up): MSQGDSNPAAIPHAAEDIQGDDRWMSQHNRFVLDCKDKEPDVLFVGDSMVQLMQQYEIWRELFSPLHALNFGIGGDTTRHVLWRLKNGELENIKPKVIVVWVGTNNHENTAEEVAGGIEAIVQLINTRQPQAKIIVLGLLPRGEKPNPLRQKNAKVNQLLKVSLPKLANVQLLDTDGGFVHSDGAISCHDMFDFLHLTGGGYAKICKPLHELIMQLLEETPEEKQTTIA
pPAFAH confirm: pPAFAH (human) inhibition, confirmed; shares compounds with pPAFAH inh; recombinant pPAFAH, FP-Rh probe fluorescence polarization; inhibition, % at 3.39 µM; 72% of 2,300 active; AID 463230;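 active means mean inhibition of the triplicate above the hit cutoff set for the earlier primary screen, cut at about 25% in these data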
Large screens that a line does not name were inactive (follow-up assays come after a bar, where shown). Rows were chosen to be rich in hits. Some 3.8% of all compounds tested hit in one or more screens of this group.

CSc1nc2ccc(NC(=O)c3ccco3)cc2s1	none
COc1ccc(NC(=S)N(CCC(C)C)C2CCN(C(C)C)CC2)cc1Cl	none
CC(C)c1ccc(NC(=O)CN(C)C2=NS(=O)(=O)c3ccccc32)cc1	none (no result: PAFAH2 FP inh, PfM18AAP inh, pPAFAH inh, PAFAH1B3 inh, PAFAH1B2 inh)
Nc1ncnc2oc(-c3ccco3)c(-c3ccco3)c12	PAFAH2 FP inh 49.6, Pemphigus Ab inh 51.9, pPAFAH inh 42.2, PAFAH1B3 inh 37.1 | pPAFAH confirm inactive
COc1ccc(S(=O)(=O)N2CCN(C(=O)c3cc4c(s3)CCC4)CC2)cc1	pPAFAH inh 43.1 (no result: PfM18AAP inh) | pPAFAH confirm 34.5
CCOC(=O)C1Nc2ccc(C(=O)O)cc2C2C=CCC12 (configuration not stated)	pPAFAH inh 40.3, PAFAH1B3 inh 48.5 | pPAFAH confirm inactive
COc1ccc([C@H]2C[C@@H](n3cc(-c4ccc(F)cc4)nn3)[C@H](O)CN2C(=O)C2CCCCC2)cc1	none (no result: PAFAH2 FP inh, PfM18AAP inh, pPAFAH inh, PAFAH1B3 inh, PAFAH1B2 inh)
Cc1cc(C(=O)COC(=O)c2ccc[nH]c2=O)c(C)n1-c1ccccc1F	none
Cc1[nH]n(-c2ccccc2)c(=O)c1C(C[N+](=O)[O-])c1ccccc1Cl (configuration not stated)	Pemphigus Ab inh inconclusive
COC(=O)C(C(=O)OC)C(CC(=O)c1ccc(Br)cc1)c1ccccc1 (configuration not stated)	none (no result: PfM18AAP inh, pPAFAH inh)
Cc1c(C(=O)NNC(=O)c2ccccc2O)oc2ccc(Br)cc12	pPAFAH inh 57.9 (no result: PfM18AAP inh) | pPAFAH confirm 69.8
Nc1ccc(N2CCN(CCCCN3C(=O)C4CCCN4C3=O)CC2)cc1 (configuration not stated)	pPAFAH inh 70.0 | pPAFAH confirm inactive
O=C(COC(=O)c1ccc(NS(=O)(=O)c2cccs2)cc1)NCc1ccco1	PAFAH2 FP inh 40.4, pPAFAH inh 41.5 | pPAFAH confirm 29.5
Fc1cccc(Nc2nc(N3CCOCC3)nc(N3CCOCC3)n2)c1	none
O=C1/C(=C/c2ccccn2)SC(=S)N1Cc1ccccc1	none (no result: PAFAH2 FP inh, PAFAH1B3 inh, PAFAH1B2 inh)
COc1cccc(/C=C2/Sc3ccc(C(=O)NCCN4CCCCCC4)cc3NC2=O)c1	pPAFAH inh 37.0 | pPAFAH confirm 43.9
O=C(N/N=C/c1ccncc1)c1ccc2c(c1)OCO2	pPAFAH inh 41.5 | pPAFAH confirm inactive
Cc1ccc2c(c1)c1nnc(SCC(=O)Nc3ccc(N(C)C)cc3)nc1n2CC(=O)O	none
O=C(CNC(=O)C12CC3CC(CC(C3)C1)C2)N1CCN(S(=O)(=O)c2cccs2)CC1	none
Cc1ccc(S(=O)(=O)N2CCN(C(=O)COC(=O)c3ccccn3)CC2)c(C)c1	pPAFAH inh 43.8 (no result: PfM18AAP inh) | pPAFAH confirm inactive
Oc1cccc(C=NCc2ccccc2)c1O	pPAFAH inh 57.4 | pPAFAH confirm inactive
C[C@H](CO)N1C[C@H](C)[C@H](CN(C)S(=O)(=O)c2cccs2)OCc2cnnn2CCCC1=O	none (no result: PAFAH2 FP inh, PfM18AAP inh, pPAFAH inh, PAFAH1B3 inh, PAFAH1B2 inh)
O=C(COC(=O)c1c2c(nc3ccccc13)/C(=C/c1cccc([N+](=O)[O-])c1)CCC2)NC1CCS(=O)(=O)C1 (configuration not stated)	pPAFAH inh 37.6 | pPAFAH confirm 43.9
COc1ccc(CCNC(=O)c2nnc(Cc3c(F)cccc3Cl)o2)cc1OC	none
Cc1cc([N+](=O)[O-])nn1CC(=O)N/N=C/c1ccc(O)cc1O	none
O=C(CN1C(=O)/C(=C\c2ccco2)SC1=S)Nc1ccc(O)cc1C(=O)O	PfM18AAP inh 38.8, pPAFAH inh 42.4 | pPAFAH confirm inactive
O=C1c2cc(CO)cc(O)c2C(=O)c2c(O[C@@H]3OC(CO)[C@@H](O)[C@@H](O)[C@@H]3O)cccc21 (some centres not stated)	none (no result: PfM18AAP inh)
O=C(NNc1cccc(Cl)n1)C(F)(F)F	none
COc1ccc(CNC(=O)C2CCN(S(=O)(=O)c3cccc4nonc34)CC2)cc1	none (no result: Pemphigus Ab inh)
O=C(O)CCc1ccc(-c2ccc(Cl)cc2)n1Cc1ccco1	pPAFAH inh 34.9 | pPAFAH confirm inactive
O=C1C(Nc2ccccc2)=C/C(=N/S(=O)(=O)c2cccs2)c2ccccc21	PAFAH2 FP inh 49, pPAFAH inh 62, PAFAH1B3 inh 62, PAFAH1B2 inh 38 | pPAFAH confirm 60
CCCCOc1ccc(C2/C(=C(\O)c3ccc4c(c3)OCCO4)C(=O)C(=O)N2CCCN2CCOCC2)cc1 (configuration not stated)	none
COc1ccc(NC(=O)C2CCCN(S(=O)(=O)c3ccc4c(c3)CCCN4C(C)=O)C2)cc1 (configuration not stated)	none (no result: Pemphigus Ab inh)
O=C(CCCN1C(=O)/C(=C/c2ccco2)SC1=S)Nc1ccccc1C(=O)O	pPAFAH inh 64.9 | pPAFAH confirm inactive
O=C(O)CCNc1cc(N2CCN(C(=O)c3ccco3)CC2)c2noc3c2c1C(=O)c1ccccc1-3	PfM18AAP inh 35, pPAFAH inh 74 | pPAFAH confirm 45
O=C(O)c1ccccc1NS(=O)(=O)c1ccc(NN=Cc2cccc(Cl)c2)c([N+](=O)[O-])c1	pPAFAH inh 66.1 (no result: Pemphigus Ab inh, PfM18AAP inh) | pPAFAH confirm 77.3
Cc1ccc(N2C(=O)CC(Cc3cc(C)cc(C)c3)C2=O)cc1 (configuration not stated)	pPAFAH inh 50 | pPAFAH confirm inactive
C(=C\c1ccco1)/C1=NN(c2ccccc2)C(c2ccco2)C1 (configuration not stated)	pPAFAH inh 39.6 | pPAFAH confirm inactive
COc1ccc(Cc2nnc(NC(=O)Cc3cccs3)s2)cc1OC	pPAFAH inh 35.8 (no result: Pemphigus Ab inh) | pPAFAH confirm inactive
Cc1cc(O)cc(O)c1C(=O)Cc1ccccc1	none (no result: Pemphigus Ab inh)
CC(=O)N1CCN(c2ccc(NC(=O)c3cccc([N+](=O)[O-])c3)cc2)CC1	none
CC(=O)Nc1ccc2sccc2c1	none
O=C(c1ccc(Br)cc1)N1CCCc2ccccc21	none
CN(C)S(=O)(=O)c1ccc(C(=O)OCC(=O)NCc2ccco2)cc1	none
Cc1ncc(CO)c(/C=N/NC(=O)c2ccc(Br)cc2)c1O	none (no result: PAFAH2 FP inh, Pemphigus Ab inh, PAFAH1B3 inh, PAFAH1B2 inh)
CCc1ccc(NC(=O)CSc2nc(=O)n(CCCN(C)C)c3c2CCC3)cc1	none (no result: PfM18AAP inh)
O=C(O)COc1ccccc1/C=N/Nc1ccc(S(=O)(=O)Nc2ccc(Cl)cc2)cc1[N+](=O)[O-]	pPAFAH inh 64.7, PAFAH1B2 inh 46.6 | pPAFAH confirm 68.1
COC(=O)c1[nH]c2cc(OC)ccc2c1NC(=O)CCN1CCCCC1	pPAFAH inh 39 | pPAFAH confirm inactive
COC(=O)c1c(NC(=O)/C=C/C(=O)O)sc(C)c1-c1ccc(C)c(C)c1	pPAFAH inh 43.7 | pPAFAH confirm 28.0
N#C/C(=C\c1ccc(O)c(O)c1)C(=O)c1ccc(O)c(O)c1	PAFAH2 FP inh 79, pPAFAH inh 93, PAFAH1B3 inh 38, PAFAH1B2 inh 54 (no result: PfM18AAP inh) | pPAFAH confirm 85
C[C@H]1CN(c2ccc(Br)cc2)C(=O)[C@@H]1CC(=O)Nc1ccccc1	none (no result: PAFAH2 FP inh, PfM18AAP inh, pPAFAH inh, PAFAH1B3 inh, PAFAH1B2 inh)
CC(C)=CCc1cc2c(=O)c3c(O)c4c(cc3oc2c(O)c1O)OC(C)C4(C)C (configuration not stated)	pPAFAH inh 67 (no result: PAFAH2 FP inh, Pemphigus Ab inh, PfM18AAP inh, PAFAH1B3 inh, PAFAH1B2 inh) | pPAFAH confirm 86
COc1cccc(N2CC(C(=O)Nc3nnc(SCCN4CCOCC4)s3)CC2=O)c1 (configuration not stated)	none
COc1cc(NC(=O)c2ccccc2)c(OC)cc1NC(=O)Cc1cccs1	pPAFAH inh 46.4 (no result: PAFAH2 FP inh, Pemphigus Ab inh, PAFAH1B3 inh, PAFAH1B2 inh) | pPAFAH confirm inactive
Oc1cccc(/C=N/Nc2nn3cnnc3c3ccccc23)c1	none
COCCCN(CC(=O)Nc1ccc(F)cc1)S(=O)(=O)c1cccs1	none (no result: Pemphigus Ab inh, PfM18AAP inh)
COc1ccc(CN2CCCC(C(=O)Nc3cccc(-n4cccn4)c3)C2)c(F)c1 (configuration not stated)	none
Cc1cc(C)c(S(=O)(=O)Nc2ccccc2-c2ccccc2)c(C)c1	none
O=C(COC(=O)/C=C/c1ccc(S(=O)(=O)N2CCOCC2)cc1)NCc1ccc2c(c1)OCO2	none
COc1ccccc1/C=C/C(=O)OCC(=O)NC1CCS(=O)(=O)C1 (configuration not stated)	none (no result: Pemphigus Ab inh, PfM18AAP inh)
COc1ccc(CN(C)C(=O)/C=C/c2ccc(S(=O)(=O)N3CCCCCC3)cc2)cc1	none (no result: PfM18AAP inh)

Bioassay records (PubChem)
